The list is not random: actives were taken first. Their share in the collection is about 3.7%.
RE007 growth inh: less growth of the S. pombe RE007 Vpr strain; AID 651644; S. pombe RE007 Vpr strain, BacTiter-Glo ATP luminescence, 24 h; 360,000 compounds, 0.21% hits; Potency, µM (highest dose often 92.2 µM), inactives show at the top dose activity change, negative = less growth, usual class: inhibitors; active means well fitted falling curve with a large enough effect; inconclusive means small, poorly fitted or top-dose-only effect; inactive means no such curve, though single readings can be large or run the other way; further: nearly all actives have a fitted effect of over 50% in size
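Fission yeast strain RE007, carrying one chromosomally integrated HIV-1 vpr copy, was seeded at OD 0.01 in PMG+AL medium with 23 nL pinned compound. After 24 h at 30 °C and 99% humidity, viability was read by BacTiter-Glo luminescence.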
Tb PYK inh: blocks Trypanosoma brucei pyruvate kinase; TbPYK enzyme, Kinase-Glo Plus ATP luminescence, 45 min; Q57TT1; Potency, µM (series often up to 76.8 µM), for inactives: top-dose activity, negative = inhibition, most hits filed as inhibitors; AID 624173; 410,000 compounds, 0.12% hits; further: nearly all actives have a fitted effect of over 50% in size
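T. brucei PYK with substrate was exposed to pin-transferred compounds across a concentration series, then started with 130 uM ADP (final). After 45 min at room temperature, Kinase-Glo Plus luminescence was read, normalized and curve-fitted.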
Sm TGR block: inhibitors of Schistosoma mansoni thioredoxin glutathione reductase. purified TGR, DTNB reduction, TNB absorbance 405 nm. AID 485364. 360,000 compounds, 3% hits. Potency, µM (doses to about 114 µM), for inactives: at the highest dose activity change, negative = inhibition, most hits filed as inhibitors. Q962Y6; further: nearly all actives have a fitted effect of over 60% in size
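Kinetic colorimetric format: TGR-catalysed, NADPH-driven DTNB reduction monitored via TNB absorbance. Enzyme dispensed at 20 nM; compound exposure 15 min at room temperature before reaction start.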
FMDV inh: foot and mouth disease virus antiviral activity | FMDV antiviral cell-based qHTS | Potency, µM (highest dose often 57.9 µM), for inactives: at the highest dose activity change, negative = inhibition, hits mostly inhibitors | 410,000 compounds, 1.2% hits | AID 1159524; calls by dose curve; tested in HEK293T cells; further: read-out not given here; nearly all actives have a fitted effect of over 45% in size
Active calls of the source: *; ? = inconclusive; . = no result shown; [ ] = dose if it differs, or a comment. Unless noted, the call rests on the fitted dose curve; in most records, active means well fitted curve in the direction sought with a large enough effect; inconclusive means small, poorly fitted or top-dose-only effect, or another doubt; inactive means no such curve, though single readings can be large; an effect the other way counts as inactive or inconclusive. On the % scale 0 is the no-effect control and ±100 the full control effect; potency means the concentration at half of the fitted maximal effect.

SMILES | RE007 growth inh | Tb PYK inh | Sm TGR block | FMDV inh
Cc1ccccc1CS(=O)(=O)c1nnc([C@H](Cc2ccccc2)NC(=O)OC(C)(C)C)o1 | -15% | -5% | 1.1µM* | 28µM*
CCn1cnc2c(NCCc3cccnc3)nc(C#N)nc21 | . | 2% | 50µM* | 2%
CCCCNC(=S)N/N=C/c1cccc(OCC)c1O | 0% | -4% | -18% | -15%
COc1ccc(NC(=S)NC(=O)/C=C/c2ccco2)c(OC)c1 | -4% | -2% | ? | -9%
Cc1ccc(NC(=O)/C=C/c2ccccc2)c(Br)c1 | . | -9% | -9% | 9%
COC(=O)/C(=C/c1c[nH]c2ccccc12)[N+](=O)[O-] | -12% | -22% | 45µM* | .
CC(=O)N1c2ccccc2C(=O)C1N1CCN(c2cccc(C)c2C)CC1 (stereo not drawn) | . | 8%[15.4 µM] | -1% | 0%
CN(C)C(=O)OC1=C(c2ccccc2)Sc2ccccc2-n2cccc21 | . | . | . | -11%
COc1cccc(CN2CCN(Cc3ccc(OC)c(OC)c3)CC2CCO)c1 (stereo not drawn) | -9% | -3% | -17% | -13%
Cc1cccc(NC(c2ccc(O)cc2)c2ccc3ccc(C)nc3c2O)n1 (stereo not drawn) | -1% | 10% | 0.35µM* | -13%
CC(C)C(=O)NNC(=O)CSc1ncnc2c1cnn2-c1ccccc1Cl | 4% | -4% | -9% | -26%
O=C(O)C(c1ccccc1)N1C(=O)/C(=C\c2ccc(-c3ccc(Br)cc3)o2)SC1=S (stereo not drawn) | . | -7% | ? | -9%
CCN1CCN(CC(=O)N2N=C(c3cccs3)CC2c2ccc(OC)c(OC)c2)C(=O)C1=O (stereo not drawn) | -4% | 0% | -1% | -2%
Cc1ccc(/C=C/C(=O)N2CCCC(C(N)=O)C2)o1 (stereo not drawn) | 7% | 3% | 32µM* | 9%
COC(=O)c1ccc2c(c1)C(C)(C)C(/C=C/c1ccccc1O)=[N+]2C | ? | ? | 50µM* | 7.9µM*
Cc1ccc(C(=O)c2cn(Cc3ccccc3C)c3nc(C)ccc3c2=O)cc1 | . | 1% | 3% | -19%
CC(C)(O)C#Cc1ccc(CN2CCc3nnc(CNC(=O)c4cccc(F)c4)n3CC2)cc1 | . | . | . | -6%
CCc1ccc(CCC(=O)Nc2nccs2)o1 | -19% | 0% | 32µM* | 20%
Cc1nn2c(N3CCN(C)CC3)cc(C(C)(C)C)nc2c1-c1ccccc1 | 0% | -14% | 13% | ?
O=c1c(Cl)c(Cl)cnn1-c1ccccc1 | -13% | 2% | 40µM* | ?
CNC(=O)C1CCC(Cn2c(=O)c3sccc3n(CC(=O)Nc3ccc(C)c(C)c3)c2=O)CC1 (stereo not drawn) | . | 3% | -9% | -27%
O=C(Nc1ccccc1O)c1cc(S(=O)(=O)N2CCOCC2)c(Cl)cc1Cl | 10% | 0% | -7% | 16µM*
COC(=O)CNC(=O)c1cnn(-c2ncc3c(n2)-c2ccccc2CCC3)c1C1CC1 | . | . | . | 48%
CCN(CC)CCCN1C=C2C(=O)C(C)(OC(=O)C3CCCC3)C(=O)C=C2C=C1c1ccsc1 (stereo not drawn) | 0% | 1% | 50µM* | 3%
CCOC(=O)C1=C(c2ccccc2)N=c2sc(=Cc3cc(OC)c(OC)c(OC)c3)c(=O)n2C1c1cccs1 (stereo not drawn) | 9% | 7% | . | -24%
SMILES | RE007 growth inh | Tb PYK inh | Sm TGR block | FMDV inh
O=C(NCCC1=CCCCC1)c1ccc2c(c1)N(Cc1cccc(Cl)c1)C(=O)c1ccccc1S2=O (stereo not drawn) | . | -3% | 9% | 11%
Oc1ccc(C2=NN(c3ccccc3)C(c3ccc(F)cc3)C2)cc1 (stereo not drawn) | 40µM* | -1% | 10% | ?
COC(=O)[C@]12CCCCC=C1N(Cc1cccc3ccccc13)C(=O)[C@H](CC(=O)NCc1ccc(OC)c(OC)c1)C2 | 1% | 5% | . | 14µM*
COC(=O)/C=C1/SC(=NC(=O)c2cccc([N+](=O)[O-])c2)NC1=O | 7% | -9% | -17% | -27%
O=C(CCN1C(=O)C2CCCCC2C1=O)N1CCN(S(=O)(=O)c2cccc(F)c2)CC1 (stereo not drawn) | -2% | 1% | 56µM* | -13%
CCOc1ccccc1NC(=O)c1nc(S(=O)(=O)Cc2cccc(C)c2)ncc1Cl | 4% | -8% | 7.1µM* | 14µM*
COc1ccccc1OCC(=O)NCC(c1ccc(Cl)cc1)N1CCCCC1 (stereo not drawn) | . | -5% | -11% | -20%
O=C(N/N=C/c1ccc(-c2ccc([N+](=O)[O-])cc2)o1)C(O)c1ccccc1 (stereo not drawn) | -9% | -5% | -24% | -6%
C=Cc1ccc(Cn2c(C(=O)O)c(CNC3CCCCC3)c3ccc(C)cc32)cc1 | . | -4% | -3% | 17%
O=C(Nc1ncc(S(=O)(=O)c2ccc([N+](=O)[O-])cc2)s1)c1cccnc1 | 16% | -5% | 28µM* | -29%
CN(CC1CCCO1)S(=O)(=O)c1ccc(C(=O)Nc2nc(-c3ccccn3)cs2)cc1 (stereo not drawn) | 10% | -3% | 6% | 28µM*
NS(=O)(=O)c1ccc(NC(=S)Nc2cc(Cl)c(Cl)cc2Cl)cc1 | 0% | -8% | 32µM* | -28%
CC1CCN(S(=O)(=O)c2ccc3ncn(CC(=O)Nc4ccccc4C(F)(F)F)c(=O)c3c2)CC1 | . | 4% | 7% | -10%
COc1ccc2c(C(=O)CCl)c[nH]c2c1 | -15% | 1% | 4.5µM* | 35µM*
Cc1cccc([C@@H]2C[C@H]3CN(Cc4cccc(Cl)c4)C(=O)[C@]34CCCN24)n1 | -9% | ? | 28µM* | -13%
CCCC(=O)Nc1ccc(S(=O)(=O)Nc2nccs2)cc1 | 5% | 3% | . | 16%
Cc1c(C(=O)NCCc2ccc(Cl)cc2)sc2nc3n(c(=O)c12)CCCC3 | . | -6% | 45µM* | -21%
Cc1ccc(S(=O)(=O)NCCc2nnc3ccc(SCc4cccc(F)c4)nn23)cc1 | . | -9% | 7% | 7%
CCN(CC)c1ccc(NC(=O)c2cc3c(=O)n4cccc(C)c4nc3n2C)c(C)c1 | . | -4% | 7% | -5%
Cc1ccc2nc(Cl)c3cc(C(=O)NCCCN(C)Cc4ccccc4)sc3c2c1 | . | 0% | 9% | -7%
N#CC1=C(N)N(c2ccc(Br)cc2)C2=C(C(=O)CCC2)C1c1cccnc1 (stereo not drawn) | 5% | 0% | 40µM* | 38%
O=C(NCc1cccnc1)c1ccc(-c2cc(Cl)ccc2Cl)o1 | -16% | -14% | 40µM* | 0%
C#Cc1cccc(C(=O)NCc2nc(-c3cccc(NC(=O)c4ccccn4)c3)oc2C)c1 | . | . | . | 37%
S=c1[nH]nc(-c2ccc(Br)o2)n1Cc1ccccc1 | -14% | 10µM* | 4% | 17%
CCCCn1c(N2CCC(Cc3ccccc3)CC2)nc2c1c(=O)[nH]c(=O)n2C | 19% | -9% | 4% | 28µM*
COc1cc(-n2nc(C)c3c2OC(N)=C(C#N)C3c2ccccc2)c(Cl)c(Br)c1O (stereo not drawn) | -24% | -11% | -33% | 22µM*
CC[C@@]1(c2ccccc2OC)C(=O)N(C(=O)OC)N1C(=O)OC | -12% | -1% | 25µM* | ?
CCCCc1ccc(-n2c(Cc3cccs3)n[nH]c2=S)cc1 | 11% | 7.9µM* | -9% | ?
O=C(N/N=C/c1ccncc1)c1ccccc1[N+](=O)[O-] | 4% | 0% | -11% | 0%

Screening data (PubChem)
